This passage reports Potency results from PubChem BioAssay (NCATS).

Results filed as inconclusive are left out. Entries that show only a call come without a potency. The source made the active and inactive calls. The call rests on the fitted dose curve; in most records, active means well fitted inhibition curve with a large enough effect; inconclusive means small, poorly fitted or top-dose-only effect; inactive means flat fitted curve, though single readings scatter.
Potency means the concentration at half of the fitted maximal effect.

This assay relates to ATS189. The assay can be described thus: qHTS profiling for inhibitors of Plasmodium falciparum proliferation (AID 504749). Further: nearly all actives have a fitted effect of over 60% in size. As to conditions: P. falciparum in erythrocytes, SYBR Green DNA, 72 h; series mostly up to 28.7 µM. The method, boiled down: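 Fluorescence of SYBR Green-bound parasite DNA, read at 485/535 nm, served as the growth measure. Infected erythrocytes were cultured with compound 72 h; artemisinin (0.29 uM) and DMSO wells defined the normalization range.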
For `CC(C)OC(=O)C(C(=O)OC(C)C)=C1SC=CS1`, the Potency entry was “inactive”.
The same measure for `CC[C@H](NC(C)C)[C@H](O)c1ccc(O)c2[nH]c(=O)ccc12`: “inactive”; for `NC(=O)c1cccnc1`: “inactive”; for `Cc1ccnc2c1NC(=O)c1cccnc1N2C1CC1`: “inactive”.
As for `O=P(O)(O)C(O)(Cc1cccnc1)P(=O)(O)O`, the entry is “inactive”.
The same measure for `CCc1c2c(nc3ccc(OC(=O)N4CCC(N5CCCCC5)CC4)cc13)-c1cc3c(c(=O)n1C2)COC(=O)[C@]3(O)CC`: “inactive”; for `C#CCN[C@@H]1CCc2ccccc21`: “inactive”.
In the case of `CNS(=O)(=O)Cc1ccc2[nH]cc(CCN(C)C)c2c1`, the Potency result is “inactive”.
As for `Cc1noc(NS(=O)(=O)c2ccc(N)cc2)c1C`, the entry is “inactive”.
As for `COc1c(N2CCNC(C)C2)c(F)cc2c(=O)c(C(=O)O)cn(C3CC3)c12` (centres undefined), the Potency result is “inactive”.
In the case of `CCCN[C@H]1CCc2nc(N)sc2C1`, the Potency entry is “inactive”.
The same measure for `CN1CCN(c2c(F)cc3c(=O)c(C(=O)O)cn4c3c2OCN4C)CC1`: “inactive”; for `COc1cc(NCc2ccc3nc(N)nc(N)c3c2C)cc(OC)c1OC`: 282 nM (active).
As for `Cc1cccc(Nc2ccncc2S(=O)(=O)NC(=O)NC(C)C)c1`, the entry is “inactive”; as for `CC1=NN(c2ccccc2)C(=O)C1`, “inactive”.
With `CCN(C)C(=O)Oc1cccc([C@H](C)N(C)C)c1`, the Potency result is “inactive”.
The same measure for `CN(C)c1ccc(C(=C2C=CC(=[N+](C)C)C=C2)c2ccc(N(C)C)cc2)cc1`: 282 nM (active).
As for `NCCCC(O)(P(=O)(O)O)P(=O)(O)O`, the entry is “inactive”.
The same measure for `COc1ccc(C(=O)CC(=O)c2ccc(C(C)(C)C)cc2)cc1`: “inactive”; for `Cn1nnc2c(C(N)=O)ncn2c1=O`: “inactive”.
Consider `O=NN(CCCl)C(=O)NC1CCCCC1`, for which the Potency result is “inactive”.
As for `Cc1nnc(NS(=O)(=O)c2ccc(N)cc2)s1`, the entry is “inactive”.
As for `Cc1ncc([N+](=O)[O-])n1CCO`, the entry is “inactive”; as for `CCOCC(O)COc1ccc(NC(=O)CC[S+](C)C)cc1` (centres undefined), “inactive”; as for `CCOc1cc(N)c(Cl)cc1C(=O)NCC1CN(Cc2ccc(F)cc2)CCO1` (centres undefined), 5010 nM (active).
For the compound `S=P(N1CC1)(N1CC1)N1CC1`, the Potency result was “inactive”.
As to `COc1cnc(NS(=O)(=O)c2ccc(N)cc2)nc1`, the Potency result was “inactive”.
As for `CC[C@H](C)C(=O)O[C@H]1C[C@@H](C)C=C2C=C[C@H](C)[C@H](CC[C@@H]3C[C@@H](O)CC(=O)O3)[C@H]21`, the entry is “inactive”.
As to `CCCc1cc(C(N)=S)ccn1`, the Potency entry was “inactive”.
